Data taken from ChEMBL document CHEMBL4513216, “Probing the Open Global Health Chemical Diversity Library for Multistage-Active Starting Points for Next-Generation Antimalarials” (ACS Infect Dis, 2020).
About 8,600 (12%) of roughly 69,000 compounds showed an effect of 50% or more. The sample as a whole holds a higher share of strong results than the screen did.

These compounds were tested on Plasmodium berghei (assay: Screen against P. berghei liver stage (PbLuc), transformed with Luciferase, at 10uM). Details: tested at 10 uM.
Type: functional, HepG2

In order of falling INHIBITION:
1. COc1ccc(CC(C)(O)CNC(=O)Cc2ccc(F)cc2)cc1 (centres undefined)  77.6%
2. CN(Cc1csc(-c2ccccc2)n1)C(=O)CCn1ccccc1=O  66.9%
3. Cc1cn2c(n1)CCC(NC(=O)c1[nH]nc(C)c1Br)C2 (centres undefined)  64.7%
4. CC(C)c1ncc2c(n1)CN(c1ncnc3[nH]ccc13)CC2  63.4%
5. CNC(=O)Cn1c(-c2ccco2)nn(-c2ccccc2OC)c1=O  59.5%
6. Cc1cn2c(n1)CCC(NC(=O)CCC(F)(F)F)C2 (centres undefined)  54.9%
7. CNc1cncc(C2CCCN2C(=O)c2ccc3c(c2)CCC3)n1 (centres undefined)  54.5%
8. COc1cccc(-c2n[nH]c3c2CN(C(=O)c2cccc(=O)[nH]2)CC3)c1  53.8%
9. Cc1cn2c(n1)CCC(NC(=O)CCCOCc1ccccc1)C2 (centres undefined)  53.4%
10. CNc1cncc(C2CCCN2c2cc(C)ncn2)n1 (centres undefined)  52%
11. CNc1cncc(C2CCCN2Cc2ccn(C)n2)n1 (centres undefined)  51.5%
12. CCCc1ccc(S(=O)(=O)NC2(CC(N)=O)CCC2)cc1  51.3%
13. CNc1cncc(C2CCCN2Cc2cccc(C)n2)n1 (centres undefined)  45.6%
14. COc1ccccc1-n1nc(-c2ccco2)n(CC(=O)NC(C)C)c1=O  45.6%
15. CCS(=O)(=O)CCNC(=O)C1(c2cccc(Cl)c2)CC1  44.8%
16. COc1ccc(S(=O)(=O)NC2(CC(N)=O)CCC2)cc1  42.7%
17. CCO[C@@H]1CC[C@H]2[C@H]1OCCN2CCOCc1ccccc1  41.2%
18. CC(=O)N(Cc1ncc(C)o1)C1CCN(CCn2cccn2)C1 (centres undefined)  40.8%
19. COc1ccc(CC(C)(O)CNC(=O)Cc2cccs2)cc1 (centres undefined)  40.7%
20. Cc1cn2c(n1)CCC(NC(=O)c1[nH]ncc1Br)C2 (centres undefined)  40%
21. CC(C)c1ccc(S(=O)(=O)NC2(CC(N)=O)CCC2)cc1  37.7%
22. COc1cccc(-c2n[nH]c3c2CN(C(=O)c2cc(C)n(C)n2)CC3)c1  36.6%
23. CNc1cncc(C2CCCN2Cc2ccccn2)n1 (centres undefined)  35.8%
24. Cc1noc(C(C)C)c1C(=O)NCc1cccnc1  34.7%
25. COc1ccccc1OCCC(=O)NC1CCc2nc(C)cn2C1 (centres undefined)  34.6%
26. CCc1ccc(CN2CCC3(CC2)CNC(=O)CO3)o1  33.7%
27. c1ncc2c(n1)CN(c1ncnc3[nH]ccc13)CC2  32.7%
28. CNc1cncc(C2CCCN2C(=O)c2ccc3c(c2)OCCO3)n1 (centres undefined)  30.8%
29. O=C(O)c1cc(S(=O)(=O)Nc2cc(Cl)ccc2F)cc2c1OCCO2  27.6%
30. COc1ccccc1-n1nc(-c2ccco2)n(CC(=O)NC2CC2)c1=O  27.6%
31. Cc1cn2c(n1)CCC(NC(=O)CCC1CC1)C2 (centres undefined)  26.9%
32. CCCc1noc(CN2CCC(NC(=O)c3ccc(C)s3)CC2)n1  25%
33. C[C@@H]1CN(C(=O)C2(Cn3cccn3)CC2)CC[C@@]1(O)C1CC1  24.205%
34. CN1CCN(C(=O)[C@@H]2CN(C)C[C@]23COc2ccc(F)cc2C3=O)CC1  24.2%
35. COc1ccc(COCC(=O)NC2CCc3nc(C)cn3C2)cc1 (centres undefined)  21.7%
36. Cc1cc2n(n1)CC(CNCc1ccc(Oc3ccccc3)nc1)CN2 (centres undefined)  21.55%
37. CN(C)C(=O)c1coc(COc2ccccc2)n1  19.4%
38. Cc1ncc2c(n1)CN(c1ncnc3[nH]ccc13)CC2  17.8%
39. Cc1cc(NC(=O)CNC2CCc3ncnn3C2)no1 (centres undefined)  17.4%
40. Cc1nccn1CCN(C)C(=O)C1CCN(C(=O)C2CCC2)CC1  16.9%
41. CC1N(c2cnn(C)c2)C(=O)COC12CCN(Cc1ccco1)CC2 (centres undefined)  16.6%
42. Cc1ccc(C(=O)N2CCCC3(CCCC(=O)N3C)C2)cc1F (centres undefined)  15.7%
43. Cc1cc(N2CCCC2c2cncc(N(C)C)n2)ncn1 (centres undefined)  14.7%
44. CCCN1CCC(Cc2noc(-c3cc4cccnc4nc3C)n2)CC1  12.9%
45. O=S(=O)(NCC1CCCN(Cc2ccccc2F)C1)C1CC1 (centres undefined)  11.5%
46. Cc1cc(N2CCCC2c2cnccn2)ncn1 (centres undefined)  11.4%
47. COCc1nc(CN2CCN(c3ccc(OC)cc3)C(=O)C2C)no1 (centres undefined)  11%
48. CC(C)Cc1cc(C(=O)NCCc2ccc(S(C)(=O)=O)cc2)[nH]n1  8.69%
49. Cc1noc(C2CCC3(CCN(C(=O)c4cc(C5CC5)on4)CC3)O2)n1 (centres undefined)  7.53%
50. CNc1cncc(C2CCCN2C(=O)c2ccc3oc(C)cc3c2)n1 (centres undefined)  6.81%
51. Cc1cnn(CCC(=O)NC2CCc3nc(C)cn3C2)c1 (centres undefined)  5.9%
52. CCc1nc(CN2CCCC(NCc3nnc(C4CC4)n3C)C2)no1 (centres undefined)  1.75%
53. O=C(Nc1ccc2c(c1)OCCO2)N1CCCC1c1ccco1 (centres undefined)  -0.87%
54. CNc1cc(N2CCCC2CNCc2cccnc2)ncn1 (centres undefined)  -3.19%
55. Cc1cc(C(=O)NC2CCc3nc(C)cn3C2)[nH]n1 (centres undefined)  -3.26%
56. NC(=O)Cn1c(CO)cnc1SCc1ccccc1Cl  -4.01%
57. COc1cccc(-c2n[nH]c3c2CN(C(=O)c2ccncc2)CC3)c1  -4.91%
58. Cc1noc(C)c1CN(C)C(=O)CCn1c(=O)n(C)c2ccccc21  -6.61%
59. CCOC(=O)CC(c1ccc(OC)cc1)c1c(O)n[nH]c1C (centres undefined)  -14.9%
60. CN(CC(=O)NC(N)=O)CC1(c2ccc(Br)cc2)CC1  -17.3%
61. O=C(NCC(F)(F)F)c1ccc(-n2cncn2)nn1  -17.8%
62. COc1ccc(CC(C)(O)CNC(=O)c2cccs2)cc1 (centres undefined)  -18%
63. CN(Cc1csc(-c2cccs2)n1)C(=O)CCn1ccccc1=O  -33%
64. COC1COC2(CCN(Cc3ccc4c(c3)OCO4)CC2)C1 (centres undefined)  -39.3%
65. Cc1cccc(CN2C[C@@H]3[C@@H](C(=O)NCC(C)C)CCS(=O)(=O)[C@@H]3C2)c1  -41.9%
66. COc1ccc(CCN(C)C2CCCN(Cc3noc(C)n3)C2)cc1 (centres undefined)  -42.3%
67. CCOCC1CN(C(=O)c2ccncc2)Cc2nn(C)cc21 (centres undefined)  -46.9%
68. CN(Cc1csc(-c2ccccc2)n1)C(=O)CCNS(C)(=O)=O  -47.9%
69. Cc1cc(C(=O)N2CCC3(CCC(=O)N(CC(N)=O)C3)CC2)ccc1O  -64.3%
